Measured values from PubChem BioAssay (Tox21).
Values without a mark were called inactive. Records with an inconclusive call do not appear. Entries that show only a call come without a potency. The source made the active and inactive calls. Unless noted, calls come from the whole dose curve; as a rule, active = well fitted curve in the direction sought with a large enough effect in the repeat runs; inconclusive = weak or mixed curves; inactive = no such curve, though single readings can be large; an effect the other way counts as inactive or inconclusive.

What was measured:
[1] = A CellTox Green Cytotoxicity Assay to monitor cytotoxicity in HepG2 cells - 8 hour (AID 1224890); note: nearly all actives have a fitted effect of over 45% in size
How it was run: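 Measurements at 0, 8, 16, 24, 32 and 40 h of treatment captured CellTox Green fluorescence in HepG2 cells that had been co-plated with reagent and preincubated 5 h at 37 C/5% CO2.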

[2] = qHTS assay to identify small molecule antagonists of the estrogen receptor alpha (ER-alpha) signaling pathway using the BG1 cell line in the presence of 0.1 nM 17-beta-estradiol - cell viability counter screen (AID 1259241); note: nearly all actives have a fitted effect of over 40% in size
How it was run: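 VM7Luc4E2, 4,000 cells/well, phenol red-free medium + 10% charcoal-stripped FBS; 24 hr plating; cpd + 0.1 nM E2 final, 22 hr 37C/5% CO2; CellTiter-Fluor 30 min, fluorescence.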

[3] = qHTS assay to identify small molecule antagonists of the androgen receptor (AR) signaling pathway using the MDA cell line in the presence of 0.5 nM R1881 - cell viability counter screen (AID 1259242); note: nearly all actives have a fitted effect of over 45% in size
How it was run: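 Concentration-response screen of compounds for toxicity in MDA-kb2 reporter cells: 16 hr at 37C with 0.5 nM R1881, endpoint live-cell protease fluorescence measured in the reporter wells.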

[4] = target: Androgen receptor (Homo sapiens) (UniProt P10275); assay: qHTS assay to identify small molecule antagonists of the androgen receptor (AR) signaling pathway using the MDA cell line in the presence of 0.5 nM R1881 (AID 1259243); note: nearly all actives have a fitted effect of over 50% in size
Androgen receptor (Homo sapiens), sequence (P10275 whole entry, looked up): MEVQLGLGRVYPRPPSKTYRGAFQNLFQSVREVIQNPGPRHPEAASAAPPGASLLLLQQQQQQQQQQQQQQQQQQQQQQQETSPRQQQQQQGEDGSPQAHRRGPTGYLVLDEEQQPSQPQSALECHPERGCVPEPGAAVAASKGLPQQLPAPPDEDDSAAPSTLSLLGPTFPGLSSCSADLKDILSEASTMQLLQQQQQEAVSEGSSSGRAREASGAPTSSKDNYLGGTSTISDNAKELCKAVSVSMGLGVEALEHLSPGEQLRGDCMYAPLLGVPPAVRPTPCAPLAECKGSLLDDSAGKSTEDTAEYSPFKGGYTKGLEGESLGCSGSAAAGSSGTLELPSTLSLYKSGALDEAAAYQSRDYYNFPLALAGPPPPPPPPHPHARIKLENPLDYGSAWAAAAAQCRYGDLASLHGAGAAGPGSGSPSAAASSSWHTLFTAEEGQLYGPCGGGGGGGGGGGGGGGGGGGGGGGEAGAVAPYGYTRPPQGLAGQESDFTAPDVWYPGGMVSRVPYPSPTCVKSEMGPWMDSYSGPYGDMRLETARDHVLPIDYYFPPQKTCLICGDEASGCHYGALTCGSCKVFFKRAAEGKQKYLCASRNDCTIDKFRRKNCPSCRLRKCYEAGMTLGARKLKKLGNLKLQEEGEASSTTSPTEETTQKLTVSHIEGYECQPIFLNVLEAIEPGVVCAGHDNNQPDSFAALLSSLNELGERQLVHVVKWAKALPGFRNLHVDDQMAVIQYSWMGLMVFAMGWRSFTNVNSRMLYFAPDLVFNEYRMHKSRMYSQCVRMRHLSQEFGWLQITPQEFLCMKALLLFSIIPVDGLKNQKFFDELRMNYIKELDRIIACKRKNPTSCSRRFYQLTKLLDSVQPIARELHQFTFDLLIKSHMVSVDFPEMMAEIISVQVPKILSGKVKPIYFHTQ
How it was run: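 With R1881 held at 0.5 nM (final), compound effects on MMTV-luciferase expression in MDA-kb2 cells were scored by luminescence after a 16 hr, 37C incubation.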

[5] = qHTS assay to identify small molecule HDAC inhibitors (AID 1259364);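 note: wild-type HCT-116 cells with endogenous class I/II HDAC activity; top concentration of the series differs between compounds; nearly all actives have a fitted effect of over 45% in size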
How it was run: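 Screening used wild-type human colon HCT-116 cells incubated overnight, dosed with compounds for 2 hours, and assayed with a homogeneous luminogenic HDAC I/II reagent for 30 minutes at room temperature.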

[6] = qHTS assay to identify small molecule HDAC inhibitors - cell viability counter screen (AID 1259365); note: series mostly up to about 92 µM; nearly all actives have a fitted effect of over 50% in size
How it was run: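 Luminescence from CellTiter-Glo, developed 30min at room temperature, reports viability of wild-type HCT-116 cells treated 2hr with compounds at 37 C and 5% CO2 after overnight plating.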

[7] = qHTS assay to identify small molecule agonists of the sonic hedgehog signaling (Shh) pathway - cell viability counter screen (AID 1259366); note: nearly all actives have a fitted effect of over 50% in size
How it was run: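 Cytotoxicity counter screen run in the same wells as the Shh reporter assay. NIH/3T3 cells carrying a Gli1 response element–driven luciferase were treated with DMSO-dissolved compounds for 24hr, and live-cell protease activity was measured with CellTiter-Fluor.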

[8] = qHTS assay to identify small molecule antagonists of the sonic hedgehog signaling (Shh) pathway - cell viability counter screen (AID 1259367); note: nearly all actives have a fitted effect of over 55% in size
How it was run: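 Tox21 library chemicals were tested on a Gli1-Luc NIH/3T3 clone (2,000 cells/well) stimulated by conditioned medium; viability was quantified as fluorescence from CellTiter-Fluor reagent added at 23 hr.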

[9] = qHTS assay to identify small molecule agonists of the sonic hedgehog signaling (Shh) pathway (AID 1259368; calls by dose curve;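 note: NIH/3T3-derived 3T3Gli1-Luc cells carrying a stable Gli1-driven firefly luciferase reporter; series mostly up to about 92 µM; nearly all actives have a fitted effect of over 15% in size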)
How it was run: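 Hedgehog pathway agonism scored by increased firefly luciferase luminescence in 3T3Gli1-Luc cells treated 24 hr at 37 C; detection used a 30 min room-temperature reagent incubation.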

[10] = qHTS assay to identify small molecule antagonists of the sonic hedgehog signaling (Shh) pathway (AID 1259369; calls by dose curve; note: nearly all actives have a fitted effect of over 45% in size)
How it was run: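 NIH/3T3 stable Gli1-Luc clone, 2,000 cells/well, 4hr settle; cpd + conditioned medium 24hr; Luc reagent 30min RT; luminescence.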

[11] = target: Estrogen receptor beta (Homo sapiens) (UniProt Q92731); assay: qHTS assay to identify small molecule agonists of the estrogen receptor beta (ER-beta) signaling pathway (AID 1259377; active = well fitted activation curve with a large enough effect in the signal ratio in the repeat runs, not every such curve was filed as active; the % refers to the signal ratio)
Estrogen receptor beta (Homo sapiens), sequence (Q92731 whole entry, looked up): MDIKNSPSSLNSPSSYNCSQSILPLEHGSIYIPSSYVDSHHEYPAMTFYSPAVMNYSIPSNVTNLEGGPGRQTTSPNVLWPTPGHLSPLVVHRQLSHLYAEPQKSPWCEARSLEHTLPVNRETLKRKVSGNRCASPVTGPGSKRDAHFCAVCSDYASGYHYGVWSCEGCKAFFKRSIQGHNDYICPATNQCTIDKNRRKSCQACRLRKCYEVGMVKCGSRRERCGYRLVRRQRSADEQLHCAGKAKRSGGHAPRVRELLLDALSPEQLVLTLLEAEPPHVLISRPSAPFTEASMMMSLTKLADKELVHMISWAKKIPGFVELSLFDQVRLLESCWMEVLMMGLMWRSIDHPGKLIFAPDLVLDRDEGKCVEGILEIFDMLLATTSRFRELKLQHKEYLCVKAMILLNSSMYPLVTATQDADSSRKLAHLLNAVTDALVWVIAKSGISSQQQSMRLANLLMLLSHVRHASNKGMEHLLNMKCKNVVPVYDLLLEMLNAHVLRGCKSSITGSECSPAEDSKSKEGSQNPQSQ
How it was run: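 HEK293T ER-beta-UAS-bla; 2% charcoal-stripped FBS; cells pre-incubated 6 hr, compound 16 hr, 37C/5% CO2; LiveBLAzer B/G FRET substrate 2 h RT; fluorescence intensity read.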

[12] = target: Estrogen receptor beta (Homo sapiens) (UniProt Q92731); assay: qHTS assay to identify small molecule antagonists of the estrogen receptor beta (ER-beta) signaling pathway (AID 1259378; active = well fitted inhibition curve with a large enough effect in the signal ratio in the repeat runs, not every such curve was filed as active; the % refers to the signal ratio)
How it was run: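 ER-beta-UAS-bla HEK293T cells in 2% charcoal-stripped FBS medium treated with compound plus 1nM final 17-beta-estradiol for 16 hr at 37C. Beta-lactamase reporter read by FRET substrate fluorescence after 2 hours at room temperature.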

[13] = qHTS assay to identify small molecule agonists of the androgen receptor (AR) signaling pathway in the presence of an antagonist - cell viability counter screen (AID 1259379);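 note: MDA-kb2 human breast cancer cells carrying an MMTV luciferase reporter; series mostly up to about 92 µM; nearly all actives have a fitted effect of over 25% in size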
How it was run: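 MDA-kb2 viability measured by CellTiter-Fluor fluorescence in the same wells as the luciferase signal; nilutamide 3.0uM final; 15-point compound titration; 16 hr at 37C.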

[14] = qHTS assay to identify small molecule agonists of the estrogen receptor beta (ER-beta) signaling pathway - cell viability counter screen (AID 1259380); note: nearly all actives have a fitted effect of over 30% in size; note: potency is the fitted concentration of half-maximal effect
How it was run: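 Measured: luminescence from CellTiter-Glo after 30 min at room temperature, added to wells already read for the LiveBLAzer FRET reporter (2 hr substrate); ER-beta-UAS-bla HEK293T cells had 16 hr compound treatment at 37C, 5% CO2.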

[15] = target: Androgen receptor (Homo sapiens) (UniProt P10275); assay: qHTS assay to identify small molecule agonists of the androgen receptor (AR) signaling pathway in the presence of an antagonist (AID 1259381; calls by dose curve; note: nearly all actives have a fitted effect of over 15% in size)
How it was run: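 Luminescent ONE-Glo read, 30min at room temperature, follows 16hr compound exposure (15 concentrations) of MDA-kb2 cells at 37C, 0% CO2, with nilutamide added at 3.0uM final.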

[16] = qHTS assay to identify small molecule antagonists of the estrogen receptor beta (ER-beta) signaling pathway - cell viability counter screen (AID 1259382); note: series mostly up to about 92 µM; nearly all actives have a fitted effect of over 55% in size
How it was run: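 Readout: luminescence, CellTiter-Glo, same wells as bla assay. System: ER-beta-UAS-bla GripTite HEK293T, 2% charcoal-stripped FBS. Exposure: compounds plus 1nM 17-beta-estradiol, 16 hr, 37C.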

[17] = target: Estrogen receptor (Homo sapiens) (UniProt P03372); assay: qHTS assay to identify small molecule agonists of the estrogen receptor alpha (ER-alpha) signaling pathway in the presence of an antagonist (AID 1259383; calls by dose curve; note: top concentration of the series differs between compounds; nearly all actives have a fitted effect of over 15% in size)
Estrogen receptor (Homo sapiens), sequence (P03372 whole entry, looked up): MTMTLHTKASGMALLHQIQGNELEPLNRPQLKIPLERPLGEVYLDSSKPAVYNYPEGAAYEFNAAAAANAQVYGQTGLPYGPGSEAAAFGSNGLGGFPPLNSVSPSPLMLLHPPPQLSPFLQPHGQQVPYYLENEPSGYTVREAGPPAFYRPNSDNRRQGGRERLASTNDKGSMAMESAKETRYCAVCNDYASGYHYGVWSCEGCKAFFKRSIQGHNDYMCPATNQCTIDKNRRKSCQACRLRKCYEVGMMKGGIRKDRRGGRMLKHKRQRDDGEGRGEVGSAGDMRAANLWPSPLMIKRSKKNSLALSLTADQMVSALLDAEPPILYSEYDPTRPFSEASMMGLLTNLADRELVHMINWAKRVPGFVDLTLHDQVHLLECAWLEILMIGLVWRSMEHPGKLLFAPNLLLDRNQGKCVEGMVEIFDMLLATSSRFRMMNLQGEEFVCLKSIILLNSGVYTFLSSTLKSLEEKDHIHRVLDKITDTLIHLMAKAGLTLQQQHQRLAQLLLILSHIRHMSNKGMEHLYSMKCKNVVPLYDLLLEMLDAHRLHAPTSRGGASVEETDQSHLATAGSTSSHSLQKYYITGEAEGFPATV
How it was run: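 Quantitative HTS confirmation: compounds titrated at 15 concentrations onto estrogen-deprived VM7Luc4E2 cells carrying a four-ERE luciferase construct, with ICI-182,780 present at 10.0nM final. Signal is luminescence after 22hr exposure.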

[18] = qHTS assay to identify small molecule agonists or antagonists of the thyroid stimulating hormone receptor (TSHR) signaling pathway - wild type cell line counter screen (AID 1259384; calls by dose curve)
How it was run: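 Wild-type Hek293 cells, 800/well, 18 h at 37C, then compound with Ro20-1724 for 30 min RT. cAMP by HTRF (cAMP-d2/anti-cAMP cryptate), 1 h RT, fluorescence read. 15 concentrations, triplicates.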

[19] = target: Estrogen receptor (Homo sapiens) (UniProt P03372); assay: qHTS assay to identify small molecule antagonists of the estrogen receptor alpha (ER-alpha) signaling pathway using the BG1 cell line in the presence of 0.1 nM 17-beta-estradiol (AID 1259244); note: nearly all actives have a fitted effect of over 50% in size
How it was run: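 Compounds were tested against 0.1 nM (final) 17beta-estradiol in VM7Luc4E2 cells, which express full-length ER-alpha and an ERE-luciferase reporter; luminescence was recorded following 22 h exposure.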

[20] = qHTS assay to identify small molecule phospholipidosis (PLD) inducers (AID 1259344; active = well fitted curve in the direction sought with a large enough effect; an effect the other way counts as inactive or inconclusive)
How it was run: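 Image-based: LipidTOX Red pit count/intensity per well and per cell; HepG2, 24 h compound at 37 C, PFA fixation, Hoechst counterstain.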

CCC(C)(C)C(=O)O
Potency [1]: inactive | Potency [2]: inactive | Potency [3]: inactive | Potency [4]: inactive | Potency [5]: inactive | Potency [6]: inactive | Potency [7]: inactive | Potency [8]: inactive | Potency [9]: inactive | Potency [10]: inactive | Potency [11]: inactive | Potency [12]: inactive | Potency [13]: inactive | Potency [14]: inactive | Potency [15]: inactive | Potency [16]: inactive | Potency [17]: inactive | Potency [18]: inactive

O=C(C(=O)c1ccco1)c1ccco1
Potency [1]: inactive | Potency [2]: inactive | Potency [3]: inactive | Potency [4]: inactive | Potency [19]: inactive | Potency [5]: inactive | Potency [6]: inactive | Potency [7]: inactive | Potency [8]: inactive | Potency [9]: inactive | Potency [10]: inactive | Potency [11]: inactive | Potency [12]: inactive | Potency [13]: inactive | Potency [14]: inactive | Potency [16]: inactive | Potency [17]: inactive

Cc1oc(=O)oc1COC(=O)[C@@H]1N2C(=O)[C@@H](NC(=O)[C@H](N)c3ccccc3)[C@H]2SC1(C)C
Potency [1]: inactive | Potency [2]: inactive | Potency [3]: inactive | Potency [4]: inactive | Potency [19]: inactive | Potency [5]: inactive | Potency [6]: inactive | Potency [7]: inactive | Potency [8]: inactive | Potency [9]: inactive | Potency [10]: inactive | Potency [11]: inactive | Potency [12]: inactive | Potency [13]: inactive | Potency [14]: inactive | Potency [15]: inactive | Potency [16]: inactive | Potency [17]: inactive | Potency [18]: inactive

COc1cc(NS(=O)(=O)c2ccc(N)cc2)nc(C)n1
Potency [1]: inactive | Potency [2]: inactive | Potency [3]: inactive | Potency [19]: inactive | PLD induction [20]: -3.88% [at 7.66 µM] | Potency [5]: inactive | Potency [6]: inactive | Potency [7]: inactive | Potency [8]: inactive | Potency [9]: inactive | Potency [10]: inactive | Potency [13]: inactive | Potency [14]: inactive | Potency [16]: inactive | Potency [17]: inactive | Potency [18]: inactive

CCCCCCCCCCCCCOS(=O)(=O)O
Potency [1]: inactive | Potency [2]: inactive | Potency [3]: inactive | Potency [4]: inactive | Potency [5]: inactive | Potency [6]: inactive | Potency [7]: inactive | Potency [8]: inactive | Potency [9]: inactive | Potency [10]: inactive | Potency [13]: inactive | Potency [14]: 54.5 µM (active) | Potency [15]: inactive | Potency [18]: inactive

CCOCCC(=O)OCC
Potency [1]: inactive | Potency [2]: inactive | Potency [3]: inactive | Potency [19]: inactive | Potency [5]: inactive | Potency [6]: inactive | Potency [7]: inactive | Potency [8]: inactive | Potency [9]: inactive | Potency [10]: inactive | Potency [11]: inactive | Potency [12]: inactive | Potency [13]: inactive | Potency [14]: inactive | Potency [16]: inactive | Potency [17]: inactive

CCCCC(CC)COS(=O)(=O)O (configuration not stated)
Potency [1]: inactive | Potency [2]: inactive | Potency [3]: inactive | Potency [19]: inactive | Potency [20]: inactive | Potency [6]: inactive | Potency [7]: inactive | Potency [8]: inactive | Potency [9]: inactive | Potency [10]: inactive | Potency [11]: inactive | Potency [12]: inactive | Potency [13]: inactive | Potency [14]: inactive | Potency [16]: inactive | Potency [17]: inactive | Potency [18]: inactive
